Reference: PubChem BioAssay AID2073 (Sanford-Burnham Center for Chemical Genomics, 2009)
The whole screen tested about 290,000 compounds, of which about 570 (0.2%) were called active. Inconclusive results (about 1%) are left out. This is one part of a sample in which actives are shown more often than they occur. Rule as the data show it: active = inhibition mostly above about 51% (no sharp cut-off); inconclusive = no clear call, values can overlap the other calls; inactive = mostly below about 53%.

Molecular target: Voltage-dependent N-type calcium channel subunit alpha-1B (Homo sapiens) (UniProt Q00975)
Sequence (Q00975 whole entry, looked up): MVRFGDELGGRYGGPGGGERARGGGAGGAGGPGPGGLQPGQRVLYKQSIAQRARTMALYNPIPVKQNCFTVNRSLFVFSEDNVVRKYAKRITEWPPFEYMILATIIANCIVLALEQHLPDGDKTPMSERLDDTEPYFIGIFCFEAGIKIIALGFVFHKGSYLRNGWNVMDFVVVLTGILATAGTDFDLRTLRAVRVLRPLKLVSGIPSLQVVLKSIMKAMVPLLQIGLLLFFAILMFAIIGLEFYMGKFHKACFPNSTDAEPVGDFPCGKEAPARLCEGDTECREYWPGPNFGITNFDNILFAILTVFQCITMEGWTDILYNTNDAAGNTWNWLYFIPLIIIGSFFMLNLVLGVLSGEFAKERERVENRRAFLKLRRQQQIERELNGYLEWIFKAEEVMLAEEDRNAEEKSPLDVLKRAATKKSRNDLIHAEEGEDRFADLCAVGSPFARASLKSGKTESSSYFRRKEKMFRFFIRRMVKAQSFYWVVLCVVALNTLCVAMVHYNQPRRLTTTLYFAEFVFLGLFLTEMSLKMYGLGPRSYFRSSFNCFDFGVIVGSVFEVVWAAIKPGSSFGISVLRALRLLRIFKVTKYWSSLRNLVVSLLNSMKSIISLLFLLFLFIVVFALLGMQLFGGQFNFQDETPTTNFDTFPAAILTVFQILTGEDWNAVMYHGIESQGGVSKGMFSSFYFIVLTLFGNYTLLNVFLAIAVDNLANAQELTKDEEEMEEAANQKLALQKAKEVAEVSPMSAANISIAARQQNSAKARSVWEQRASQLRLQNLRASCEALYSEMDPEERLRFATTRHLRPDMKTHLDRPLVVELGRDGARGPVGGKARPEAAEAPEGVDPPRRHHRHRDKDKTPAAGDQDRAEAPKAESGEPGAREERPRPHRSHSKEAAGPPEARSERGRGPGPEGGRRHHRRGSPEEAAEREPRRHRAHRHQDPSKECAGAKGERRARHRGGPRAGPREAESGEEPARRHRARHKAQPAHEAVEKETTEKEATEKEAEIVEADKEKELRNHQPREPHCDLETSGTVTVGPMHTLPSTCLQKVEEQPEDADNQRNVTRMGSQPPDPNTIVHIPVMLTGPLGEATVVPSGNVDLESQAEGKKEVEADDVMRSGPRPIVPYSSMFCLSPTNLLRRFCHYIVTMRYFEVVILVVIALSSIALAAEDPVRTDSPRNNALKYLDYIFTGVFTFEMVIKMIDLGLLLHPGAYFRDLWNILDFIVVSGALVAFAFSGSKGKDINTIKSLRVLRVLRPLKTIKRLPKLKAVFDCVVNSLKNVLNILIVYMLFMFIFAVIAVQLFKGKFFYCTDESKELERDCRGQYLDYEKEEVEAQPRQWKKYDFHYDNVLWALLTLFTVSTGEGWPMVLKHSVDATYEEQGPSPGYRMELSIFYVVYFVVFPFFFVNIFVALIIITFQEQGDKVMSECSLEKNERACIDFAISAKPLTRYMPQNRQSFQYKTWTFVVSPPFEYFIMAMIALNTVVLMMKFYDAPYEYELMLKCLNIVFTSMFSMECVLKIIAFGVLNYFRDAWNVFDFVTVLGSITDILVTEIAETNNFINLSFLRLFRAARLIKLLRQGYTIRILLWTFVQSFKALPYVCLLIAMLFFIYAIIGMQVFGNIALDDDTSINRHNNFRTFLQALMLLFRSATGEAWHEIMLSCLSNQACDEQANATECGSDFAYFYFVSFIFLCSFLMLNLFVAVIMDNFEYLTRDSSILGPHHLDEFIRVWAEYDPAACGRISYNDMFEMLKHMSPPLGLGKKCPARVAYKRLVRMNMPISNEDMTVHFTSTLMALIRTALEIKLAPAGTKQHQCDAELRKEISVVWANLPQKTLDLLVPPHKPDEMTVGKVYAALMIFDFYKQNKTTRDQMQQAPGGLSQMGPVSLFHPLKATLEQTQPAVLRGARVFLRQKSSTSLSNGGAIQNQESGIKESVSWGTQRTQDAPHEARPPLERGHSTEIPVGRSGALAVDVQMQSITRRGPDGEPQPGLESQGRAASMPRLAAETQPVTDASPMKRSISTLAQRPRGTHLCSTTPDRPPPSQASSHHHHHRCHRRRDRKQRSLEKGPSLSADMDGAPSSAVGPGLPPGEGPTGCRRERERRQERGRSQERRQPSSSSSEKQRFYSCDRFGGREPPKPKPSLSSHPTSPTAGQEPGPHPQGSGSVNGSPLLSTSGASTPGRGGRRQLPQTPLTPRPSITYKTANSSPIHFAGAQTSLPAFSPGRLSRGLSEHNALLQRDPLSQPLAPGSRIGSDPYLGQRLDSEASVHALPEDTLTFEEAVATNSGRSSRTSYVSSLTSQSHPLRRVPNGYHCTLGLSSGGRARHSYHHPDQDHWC
Experiment: inhibitors of Mint1-CaV2.2 protein interaction, biochemical, HTRF (AID 2073)
Conditions: at 20 µM, stronger effect = higher value
[1] = measured here: average of repeat tests

CCOc1ccc(N2C(=O)CN(C)C2=S)cc1
inhibition: -2% (inactive)

COCCn1c(SCc2cccnc2)nnc1-c1c[nH]c2ccccc12
inhibition: -0.4% (inactive)

CCc1c(C(C)S(=O)(=O)c2ccccc2)[nH]c(=O)n1CC (stereo not given)
inhibition: -7.8% (inactive)

Cc1ccc2c(c1)N(CCCC(=O)NCc1ccc3c(c1)OCO3)C(=O)CO2
inhibition: 9.3% (inactive)

Cc1ccc(NC(=O)Nc2nnc(-c3ccncc3)s2)cc1C
inhibition: 76.4% (active)

CN(C(=O)CC1C(=O)NCCN1Cc1ccccc1F)C1CCOCC1 (stereo not given)
inhibition: 16.3% (inactive)

Cc1nc(C)c(C(=O)OCC(=O)N2CCN(c3ccccc3)CC2)s1
inhibition: -4.9% (inactive)

CCOC(=O)C1CCN(C(=O)Nc2ccc3nc(C)c(C)nc3c2)CC1
inhibition: 36% (inactive)

COc1ccccc1-c1nnc(SCC(=O)NCc2cccs2)n1N
inhibition: -0.4% (inactive)

COC(=O)C1C(O)=C(C=NC2CCCCC2)C(=O)CC1(C)C (stereo not given)
inhibition: 10.7% (inactive)

N#CC1=C2SCN(c3ccccc3)CN2C(=O)CC1c1ccccc1Cl (stereo not given)
inhibition: 57.1% (inactive) | inhibition [1]: 35.2%

O=C(/C=C\c1ccco1)Nc1nc(-c2ccccc2)cs1
inhibition: 0% (inactive)

COC(=O)CCC(NC(=O)c1cc(-c2ccc3c(c2)OCCO3)oc1C)C(=O)OC (stereo not given)
inhibition: 61.5% (active)

O=C(O)C1Nc2c(C(F)(F)F)ccc(Cl)c2C2C=CCC12 (stereo not given)
inhibition: 7.3% (inactive)

CCn1c(=O)c(=O)[nH]c2cc(C(=O)Nc3ccc(S(=O)(=O)N4CCCC4)cc3)ccc21
inhibition: 19.2% (inactive)

CCCCc1ccc(-c2csc(/C(C#N)=C/c3ccco3)n2)cc1
inhibition: 49.9% (inactive)

CNC(=S)Nc1ccc(Nc2ccccc2)cc1
inhibition: -5.3% (inactive)

COc1ccc(CN(CC(=O)NC(C)C)C(=O)CCC(=O)Nc2nccs2)cc1
inhibition: 9.7% (inactive)

COc1cccc(C(C(=O)NC(C)(C)C)N(C(=O)CCC(=O)Nc2cc(C)on2)C(C)(C)C)c1OC (stereo not given)
inhibition: -7.6% (inactive)

COc1ccc(-c2cc3c(=O)n(CC(=O)Nc4cccc(Cl)c4)ncn3n2)cc1
inhibition: 39.6% (inactive)

O=C(Nc1ccc(Cl)cc1)Nc1nnc(-c2ccncc2)s1
inhibition: 14.4% (inactive)

CCCCCCc1nc(C(N)=O)c2[nH]c(=O)n(-c3ccccc3F)c2n1
inhibition: 10.4% (inactive)

CCc1nc(NCCN2CCOCC2)c(C#N)c2c1CCCC2
inhibition: 9.8% (inactive)

CCC1Oc2ccc(C)cc2N(CC(=O)N(Cc2ccncc2)Cc2ccco2)C1=O (stereo not given)
inhibition: 10.2% (inactive)

O=C(CSc1nc2c(c(=O)n1-c1ccc(Cl)cc1)SCC2)NCC1CCCO1 (stereo not given)
inhibition: -0.5% (inactive)

O=C(O)CC(C(=O)O)N1C(=O)/C(=C/C=C/c2ccco2)SC1=S (stereo not given)
inhibition: 27.4% (inactive)

Cc1ccc(C(=O)Nc2ncc([N+](=O)[O-])s2)cc1
inhibition: 11.7% (inactive)

COc1ccccc1CC(=O)Nc1cc(OC)c(NC(=O)c2ccccc2)cc1OC
inhibition: -5.3% (inactive)

C[C@H]1[C@H](C)CC[C@]2(C)CC[C@]3(C)C(=CC[C@@H]4[C@@]5(C)CC[C@@H](O)[C@](C)(C(=O)O)[C@@H]5CC[C@]43C)[C@H]12
inhibition: 77% (active)

Oc1ccc(N=C/C=C/c2ccc(Br)cc2)cc1-c1nc2ccccc2s1
inhibition: 62.9% (active)

CCN1CCCC1CNC(=O)c1cc2c(C)nc3ccccc3c2o1 (stereo not given)
inhibition: 5.2% (inactive)

CCOc1ccc(Oc2c(C)oc3cc(O)ccc3c2=O)cc1
inhibition: 15.1% (inactive)

CC(C)(C)C1CCC(=NNC(=O)C(=O)NC2CCCCC2)CC1 (stereo not given)
inhibition: 2.1% (inactive)

Clc1cccc(Cl)c1CNc1ccc(N2CCCC2)cc1
inhibition: 31.8% (inactive)

Nc1nc(N)c(N=Nc2ccc(S(N)(=O)=O)cc2)c(=O)[nH]1
inhibition: 13.6% (inactive)

COc1ccc(NC(=O)c2c3c(nc4ccccc24)CCC3)cc1S(=O)(=O)N1CCOCC1
inhibition: 59.4% (inactive) | inhibition [1]: 41.1%

CCCn1cnc2cc(NC(=O)c3ccco3)ccc21
inhibition: 10.4% (inactive)

COc1ccc(-c2ccc(C(=O)O)o2)c([N+](=O)[O-])c1
inhibition: 59.6% (active)

Cc1ccc(C(=O)NCCc2nnc3ccc(SCC(=O)Nc4c(C)cc(C)cc4C)nn23)cc1
inhibition: 8.7% (inactive)

COC(=O)c1ccc(NC(=O)CCn2cccc2)cc1
inhibition: 3.2% (inactive)

COc1ccc(N=c2ssnc2Cl)cc1
inhibition: 27.4% (inactive)

O=C1c2ccccc2C(=O)N1C/C=C/CN1C(=O)c2ccccc2C1=O
inhibition: 0% (inactive)

CC1=Nc2nc(N3CCCCC3)c(C#N)c3c4c(nc(c23)N1)N(c1ccc(C(C)C)cc1)C(=O)C4
inhibition: 54.8% (active)

CCN1C(=O)/C(=C/C=C2/Sc3ccc4ccccc4c3N2CCO)SC1=S
inhibition: 74.6% (active)

COc1ccc(-c2nnc(SCC(=O)NC(=O)NCc3ccco3)o2)cc1
inhibition: -1.1% (inactive)

Cc1ccc(CSc2nnc(SCC(=O)N/N=C/c3c[nH]c4ccccc34)s2)cc1
inhibition: 59.7% (active)

O=C(/C(=N/N=C/c1ccc(O)c(O)c1)c1ccccc1)c1ccccc1
inhibition: -21.8% (inactive)

O=C(Nc1ccc(-c2nc3ccccc3o2)cc1)c1ccc2c(c1)OCO2
inhibition: 66.2% (active)

CCc1ccc2[nH]c(=O)c(C(c3nnnn3CC3CCCO3)N3CCCc4ccccc43)cc2c1 (stereo not given)
inhibition: 73% (inactive) | inhibition [1]: 15.4%

CC(=O)CC1(O)C(=O)Nc2ccccc21 (stereo not given)
inhibition: 33.4% (inactive)

COc1cccc(C(=O)Nc2ccc3c(c2)C(=O)NC3=O)c1
inhibition: 11.6% (inactive)

COc1ccc(/C=C2\SC(=S)N(CCC(=O)NCCCN3CCOCC3)C2=O)cc1
inhibition: -10.7% (inactive)

CNC(=O)CCn1nc(-c2ccc(C)cc2)c2ccccc2c1=O
inhibition: -2.1% (inactive)

CCOC(=O)C1CCN(C(=O)Nc2ccc3nccnc3c2)CC1
inhibition: 24.5% (inactive)

Cc1ccc(S(=O)(=O)N2CCN(C(=O)c3ccc(Cl)nc3)CC2)cc1
inhibition: 3% (inactive)

O=c1c2c3n(c(=O)nc2[nH]n1-c1ccccc1)CCCCC3
inhibition: 1.1% (inactive)

CCCNC(=O)OC[C@H]1O[C@H](CCO/N=C/c2ccc(C(=O)N3[C@H](c4ccc(C)cc4)[C@@H](C)CC[C@H]3C(=O)OC)cc2)C=C[C@@H]1Oc1ccc(OC)cc1
inhibition: 6.9% (inactive)
